IP6K1 inhibitor: inhibitors of human IP6K1; actives 0.81% (n = 140,000); IP6K1 kinase, ADP-Glo luminescence, 2 h; hits give low values; Q92551; activity change, % (series mostly up to about 58 µM); AID 1645851; in the data active = activity change below about -25%
Target sequence (Q92551 whole entry, looked up): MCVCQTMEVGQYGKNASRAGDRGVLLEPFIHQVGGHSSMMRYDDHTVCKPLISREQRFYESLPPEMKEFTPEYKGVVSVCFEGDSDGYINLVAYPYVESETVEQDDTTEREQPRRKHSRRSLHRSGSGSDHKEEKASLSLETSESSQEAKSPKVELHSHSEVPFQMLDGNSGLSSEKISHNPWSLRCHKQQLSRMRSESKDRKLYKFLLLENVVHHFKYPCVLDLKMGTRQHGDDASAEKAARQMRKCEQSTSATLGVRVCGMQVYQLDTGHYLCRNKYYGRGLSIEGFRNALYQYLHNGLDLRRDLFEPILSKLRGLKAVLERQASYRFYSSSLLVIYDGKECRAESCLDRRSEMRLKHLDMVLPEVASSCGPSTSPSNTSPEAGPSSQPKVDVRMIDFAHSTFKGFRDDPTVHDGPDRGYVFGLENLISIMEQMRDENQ
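ADP-Glo luminescence measures ADP made by human IP6K1 during a 2 h RT reaction with ATP/IP6 (mix at 1.3 mM/130 uM); top library doses 57.5 and 19.1 uM final.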
KDM5B inh: inhibitors of human KDM5B histone demethylase; Q9UGL1; KDM5B demethylase, FDH-coupled NADH fluorescence (FDH is formaldehyde dehydrogenase); Potency, µM (titrated, usually from 57.7 µM), hits mostly inhibitors; actives 2.6% (n = 220,000); AID 1347165; active = well fitted inhibition curve with a large enough effect; inconclusive = small, poorly fitted or top-dose-only effect; inactive = no such curve, though single readings can be large or run the other way; note: nearly all actives have a fitted effect of over 70% in size
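Inhibition is measured as reduced NADH fluorescence generation from FDH coupling to formaldehyde release. Truncated KDM5BΔAP at 200 nM final acts on H3K4me3 peptide (12.5 µM in substrate mix) in pH 7.5 HEPES buffer with Tween-20, 30 min, room temperature.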
Each line names hits and unclear results; the compound was inactive in the other large screens. Shown are actives, neighbours in structure and some others; about 2.7% of the full set was active somewhere.

Cc1ccc(C)c(CN2CCC(CNC(=O)CCc3nnc4ccc(N5CCOCC5)nn34)CC2)c1	none (no result: IP6K1 inhibitor)
C[C@@H](O)CNC(=O)c1nc(-c2ccc3cc[nH]c3c2)no1	none (no result: IP6K1 inhibitor)
COc1ccc(CC(=O)NC2CCN(c3nccc(Nc4ccc(OC)cc4)n3)CC2)cc1	none (no result: KDM5B inh)
O=C(CSc1nc2ccncc2[nH]1)Nc1ccccc1C(F)(F)F	none
O=C1c2cc(N3CCOCC3)nc(-c3ccc(F)cc3)c2CN1CC1CC1	KDM5B inh 39.8µM
COc1cccc(CCC(=O)NC(C)C(=O)N2CCN(c3ccccn3)CC2)c1 (configuration not stated)	KDM5B inh 22µM
Cc1ccc(C)c(C(=O)NCc2nnc3cc(-c4nc(C)no4)ccn23)c1	KDM5B inh 25µM
O=C1NCCCCCCN(C(=O)c2ccco2)[C@H]2C[C@H](C(=O)N3CCN(c4ccccn4)CC3)C[C@@H]12	KDM5B inh 25µM
Cc1ccc2c(C(=O)N3CCN(C(C)C)CC3)cc(NC(=O)C(C)C)cc2n1	KDM5B inh 25.1µM
Cc1cc(SCC(=O)N(CCC#N)c2ccccc2)nc2ccccc12	none (no result: IP6K1 inhibitor)
O=C(Nc1cccc(F)c1)c1ccc(Cn2ccn3nc4c(c3c2=O)CCCC4)cc1	KDM5B inh 25.1µM
CN1CC(=O)N(C2CCCNCC2)Cc2c(NCC3CCCCC3)ncnc21 (configuration not stated)	KDM5B inh inconclusive
O=[S+]([O-])(NC1CCN(c2ccnc3ccnn23)CC1)c1cccc(C(F)(F)F)c1	none (no result: KDM5B inh)
O=C(CSc1nc2cc(C(F)(F)F)ccc2n1Cc1ccccc1)c1ccc(Br)s1	none (no result: IP6K1 inhibitor)
CCOc1ccc(C2Cn3nnc(-c4nc(-c5ccccc5OCC)no4)c3CO2)cc1 (configuration not stated)	KDM5B inh 25.1µM
CC(C)(/C=N/O)/[N+]([O-])=C/c1ccc(F)cc1	none (no result: IP6K1 inhibitor)
COCCN1CC(CO)C2(CCN(Cc3cccc(OC)n3)CC2)C1 (configuration not stated)	KDM5B inh inconclusive
CCCc1noc(-c2ccn3c(CNC(=O)c4cccnc4)nnc3c2)n1	KDM5B inh 28.2µM
COc1ccc(CN2C(=O)C(=O)c3cc(C)ccc32)cc1OC	none (no result: IP6K1 inhibitor)
O=C(NCCc1ccccc1F)c1ccc2nccn2c1	none (no result: KDM5B inh)
Cc1ccc2nc(C3CCCN(Cc4ccccc4)C3)[nH]c(=O)c2c1 (configuration not stated)	none
c1c[nH]c(-c2nc3ccncc3[nH]2)c1	KDM5B inh 31.6µM
CCOC(=O)c1ccc(S(=O)(=O)N2CCC(C(=O)NC3CC(C)(C)NC(C)(C)C3)CC2)cc1	none (no result: IP6K1 inhibitor)
O=C(C1CCCN(Cc2cccc(-c3ccsc3)c2)C1)N1CCC(Cc2ccccc2)CC1 (configuration not stated)	none (no result: KDM5B inh)
O=C(c1cc(=O)c2cc(Cl)cc(Cl)c2o1)N1CCN(Cc2ccccc2)CC1	none (no result: IP6K1 inhibitor)
CNc1c(NC(=O)CCc2ccccc2)c(=O)oc2ccccc12	none (no result: IP6K1 inhibitor)
Cc1noc(C)c1-c1cc2c(c(-c3cccc(CO)c3)c1)C(=O)N(C)C2=O	none
Nc1ncnc2nc(SCC(=O)Nc3cccc(C(F)(F)F)c3)[nH]c12	none (no result: IP6K1 inhibitor)
CCOc1ccccc1C(=O)NC(C)C(=O)N1CCN(c2ccccn2)CC1 (configuration not stated)	KDM5B inh 22µM
CNC(=O)Nc1cccn2nc(-c3ccccc3)nc12	KDM5B inh 25.1µM
O=C(O)Cn1ccc2cc(OCc3cccc(-c4ccncc4)c3)cnc21	KDM5B inh inconclusive
CCOC(=O)CCCOc1cccn2c(=O)c(-c3cc(C)n(-c4ccc(Cl)cc4)n3)c(C)nc12	KDM5B inh 25µM
c1ccc(-c2noc(-c3cncnc3NCc3cccs3)n2)cc1	KDM5B inh inconclusive
Ic1cccc(-c2nc(-c3ccccc3)no2)c1	none (no result: IP6K1 inhibitor)
O=C(NC1(C(F)(F)F)N=C(c2ccccc2)N(Cc2ccco2)C1=O)c1ccc(F)cc1 (configuration not stated)	none (no result: IP6K1 inhibitor)
O=C1NCCCCCCN(C(=O)c2ccco2)[C@H]2CCC[C@@H]12	none
N#Cc1ccc(CN2CCC(c3nc4ccc(F)cc4c(=O)[nH]3)CC2)cc1	none
Cc1ccccc1-c1cnc2[nH]cc(CC(=O)Nc3ccn(C)n3)c2c1	KDM5B inh 32µM
O=C(OCc1cccc(C(F)(F)F)c1)c1ccc(-c2nnn(Cc3ccc(F)cc3)n2)cc1	none
COC(=O)c1ccc(NC(=O)c2cnccn2)cc1	none (no result: IP6K1 inhibitor)
O=C(c1ccc(Cl)cc1)N1CCC(n2cc(-c3ccncc3)[nH]c2=O)CC1	KDM5B inh inconclusive
Cc1ccc(C#N)c(N2CCCC(c3nnc(Cn4cccn4)n3C)C2)n1 (configuration not stated)	KDM5B inh 28µM
CC(C)(CC(=O)O)CC(=O)NC(c1ccccc1)c1ccco1 (configuration not stated)	none (no result: IP6K1 inhibitor)
COc1cccc(CC(=O)NC(C)C(=O)N2CCN(c3ccccn3)CC2)c1 (configuration not stated)	KDM5B inh 25µM
